Bioassay records from PubChem BioAssay.
In the library only some 1.2% were active in any assay of this set; here they are far more common.
PI4K2A block = qHTS for small molecular inhibitors of PI4K2A. AID 1346378, 2018. activity change, negative = inhibition, % at 76.9 µM. 420,000 tested, 0.13% active. purified PI4K2A, ADP-Glo luminescence, 1 h; stronger effect = lower value; in the data active means activity change below about -50%; inconclusive means mostly about -30% to -49%;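 further: -100% = wells without enzyme as full effect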
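PI4K2A activity was measured by ADP-Glo luminescence: enzyme (4 ug/mL stock) and phosphatidylinositol (1.2 mM stock) in Tris pH 7.5/MgCl2/EGTA/Triton X-100 buffer were reacted with ATP (300 microM stock) for one hour at ambient temperature.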
rTrxR1 inhibitor = qHTS Assay for Inhibitors of Mammalian Selenoprotein Thioredoxin Reductase 1 (TrxR1): qHTS. 390,000 tested, 1% active. Thioredoxin reductase 1, cytoplasmic (Rattus norvegicus), O89049. Potency, µM (highest dose often 114 µM), without a hit: at the top dose activity change, negative = inhibition, usual class: inhibitors. recombinant rTrxR1, NADPH fluorescence consumption, selenite substrate. AID 588453, 2011; further: potency means the concentration at half of the fitted maximal effect; nearly all actives have a fitted effect of over 65% in size
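Rat TrxR1 (90 nM in the dispensed reagent) was pre-reduced with 400 uM NADPH for 5 min at room temperature, then incubated with compound for 15 min. After 400 uM selenite was added, NADPH fluorescence (Ex 340/Em 450 nm) was followed for 8 min.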
PKM2 activator = qHTS Assay for Activators of Human Muscle isoform 2 Pyruvate Kinase. Pyruvate kinase PKM (Homo sapiens), P14618. purified PKM2, Kinase-Glo ATP luminescence, activation; response scale: 0% is enzyme alone, no compound. Potency, µM (doses to about 57.5 µM), for inactives: at the highest dose activation, actives largely listed as activators. 260,000 tested, 0.34% active; further: potency means the concentration at half of the fitted maximal effect; nearly all actives have a fitted effect of over 55% in size
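Purified hPK-M2 (>95% pure) converted ADP (0.1 mM final) to ATP with 0.5 mM PEP in 50 mM imidazole pH7.2, KCl, MgCl2, Tween 20, BSA; 1 h at room temperature. ATP detected by Kinase-Glo luminescence.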
GALK inhibitor = qHTS Assay for Inhibitors of Human Galactokinase (GALK); P51570; Purified GALK, Kinase-Glo residual ATP luminescence; Potency, µM (series often up to 57.5 µM), for inactives: at the top dose activity change, negative = inhibition, usual class: inhibitors; 270,000 tested, 0.007% active; further: potency means the concentration at half of the fitted maximal effect
Target sequence (P51570 whole entry, looked up): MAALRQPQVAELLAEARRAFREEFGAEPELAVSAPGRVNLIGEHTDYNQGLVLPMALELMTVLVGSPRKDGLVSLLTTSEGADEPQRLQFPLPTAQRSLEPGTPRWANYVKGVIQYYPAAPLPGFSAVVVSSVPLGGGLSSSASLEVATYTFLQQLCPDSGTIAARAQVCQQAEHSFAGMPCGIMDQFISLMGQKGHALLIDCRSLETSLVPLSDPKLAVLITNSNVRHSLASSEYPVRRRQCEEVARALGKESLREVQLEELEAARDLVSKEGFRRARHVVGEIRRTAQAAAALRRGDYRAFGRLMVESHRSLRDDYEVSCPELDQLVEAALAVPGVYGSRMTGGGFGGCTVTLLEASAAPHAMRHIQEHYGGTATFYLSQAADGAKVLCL
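5 nM enzyme, 35 uM ATP, 100 uM galactose, 20 mM HEPES pH8.0, 5 mM MgCl2; 1 h RT; residual ATP by Kinase-Glo Plus luminescence, qHTS format.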
TrxR1 substrate = qHTS Assay for Substrates of Mammalian Selenoprotein Thioredoxin Reductase 1 (TrxR1): qHTS. AID 588456, 2011. 390,000 tested, 0.01% active. Thioredoxin reductase 1, cytoplasmic (Rattus norvegicus), O89049. Potency, µM (highest dose often 114 µM), for inactives: at the highest dose activity change, negative = substrate turnover. purified TrxR1 substrate turnover, NADPH consumption readout; further: potency means the concentration at half of the fitted maximal effect; nearly all actives have a fitted effect of over 50% in size
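Rat TrxR1, dispensed at 90 nM, was prereduced with 400 uM NADPH (final) for 5 min at ~22 deg C, then incubated with compound 15 min before 400 uM selenite. A first-read NADPH fluorescence drop versus no-compound background flagged substrates.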
Active calls of the source: *; ! = repeats disagree; [ ] = another dose, or the depositor's remark. Unless noted, the call rests on the fitted dose curve; in most records, active means well fitted curve in the direction sought with a large enough effect; inconclusive means small, poorly fitted or top-dose-only effect, or another doubt; inactive means no such curve, though single readings can be large; an effect the other way counts as inactive or inconclusive. Unless noted, on the % scale 0 is the no-effect control and ±100 the full control effect.

O=C(/C=C/c1ccccc1Cl)c1ccccc(=O)c1O was read as PI4K2A block -8, rTrxR1 inhibitor 35µM*, PKM2 activator 20% and TrxR1 substrate -7%.
For COc1cccc(NC(=O)C2CCC(CNS(=O)(=O)c3csc(C(N)=O)c3)CC2)c1 (stereo unspecified) the results were PI4K2A block -66*, rTrxR1 inhibitor 18%[57.1 µM] and TrxR1 substrate 3%[57.1 µM].
For O=C1CSC(=S)N1/N=C/C=C/c1ccccc1 the results were PI4K2A block -12, rTrxR1 inhibitor 28µM*, PKM2 activator 3% and TrxR1 substrate -7%.
Brc1cccc[n+]1CCC[n+]1ccccc1Br was read as rTrxR1 inhibitor 6.3µM* and TrxR1 substrate -12%.
For CCN(Cc1ccncc1)S(=O)(=O)c1ccc(C(C)=O)cc1 the results were PI4K2A block 1, rTrxR1 inhibitor inconclusive, PKM2 activator 22µM*, GALK inhibitor 4% and TrxR1 substrate 3%.
`Cc1sc2ccccc2[n+]1CCCC[n+]1c(C)sc2ccccc21` gave rTrxR1 inhibitor 173% and TrxR1 substrate 17%.
O=C(CSc1nnc(-c2cccnc2)s1)Nc1cccc(C(=O)O)c1 was read as PI4K2A block -4, rTrxR1 inhibitor 1%, PKM2 activator -13%, GALK inhibitor 2% and TrxR1 substrate 4%.
COC(=O)CCC/C=C1/SCC(NC(=O)c2ccccc2)C1=O (stereo unspecified) was read as PI4K2A block -14, rTrxR1 inhibitor 25µM*, PKM2 activator inconclusive, GALK inhibitor 1% and TrxR1 substrate 4%.
`COC(=O)CCC(=O)N1CCc2cc(S(=O)(=O)N3CCc4ccccc43)ccc21` gave PI4K2A block 2, rTrxR1 inhibitor 11%[57.1 µM], PKM2 activator 13µM*, GALK inhibitor -1% and TrxR1 substrate 2%[57.1 µM].
COC(=O)C[C@H]1CC[C@@H]2[C@@H](COc3ccc(NC(=O)c4ccccc4)cc3C(=O)N2C)O1 was read as PI4K2A block 0.
`CSCCC(NC(C)=O)C(=O)Oc1ccc2c3c(c(=O)oc2c1)CCCC3` (stereo unspecified) gave PI4K2A block 6, rTrxR1 inhibitor 50µM*, PKM2 activator 8%, GALK inhibitor -1% and TrxR1 substrate 583%.
Screening O=C(NCC1COc2ccccc2O1)c1ccc(NC(=O)c2cccc(F)c2)cc1 (stereo unspecified) returned PI4K2A block -4.
Screening O=C1C2C3C=CC(CNS(=O)(=O)c4ccccc4)(O3)C2C(=O)N1c1ccc(Cl)cc1 (stereo unspecified) returned PI4K2A block -2, rTrxR1 inhibitor 10µM*, PKM2 activator inconclusive and TrxR1 substrate -2%.
Screening O=[N+]([O-])c1cc(S(=O)(=O)N2CCCCCC2)ccc1F returned PI4K2A block 18, rTrxR1 inhibitor 32µM*, PKM2 activator 10%, GALK inhibitor -6% and TrxR1 substrate -6%.
For COCCCNC(=O)CC(c1cc(OC)c(OC)c(OC)c1)N1Cc2ccccc2C1=O (stereo unspecified) the results were PI4K2A block -5, rTrxR1 inhibitor 18% and TrxR1 substrate 4%.
O=C(NCCc1ccccc1)c1ccc(=O)oc1 was read as PI4K2A block -16, rTrxR1 inhibitor -19%, PKM2 activator 0%, GALK inhibitor -2% and TrxR1 substrate -19%.
For Cc1ccc(C)c(N2CCN(C(=O)C3CCC(CNS(=O)(=O)c4ccc(Br)s4)CC3)CC2)c1 (stereo unspecified) the results were PI4K2A block 2, rTrxR1 inhibitor 12% and TrxR1 substrate -2%.
`CC1CCN(C(=O)COC(=O)/C=C/c2ccc([N+](=O)[O-])cc2)CC1` gave PI4K2A block -4, rTrxR1 inhibitor 1% and TrxR1 substrate 1%.
C(=Cc1cccnc1)c1ccncc1 was read as PI4K2A block 1, rTrxR1 inhibitor 11%[2.29 µM] and TrxR1 substrate 4%[57.1 µM].
Nc1nnc(CC(=O)N/N=C/c2cccc([N+](=O)[O-])c2)s1 was read as PI4K2A block -4, rTrxR1 inhibitor inconclusive, PKM2 activator inconclusive, GALK inhibitor -1% and TrxR1 substrate -7%.
COc1ccc(NC(=O)CCNS(=O)(=O)c2ccc3c(c2)CCCC(=O)N3)cc1 was read as PI4K2A block -3, rTrxR1 inhibitor 13% and TrxR1 substrate -4%.
Screening O=C(O)c1ccc2c(c1)C1C=CCC1C(c1ccncc1)N2 (stereo unspecified) returned PI4K2A block 0, rTrxR1 inhibitor -2%, PKM2 activator 8%, GALK inhibitor 3% and TrxR1 substrate -3%.
Screening Cc1ccc(-c2ccc(CCC(=O)O)o2)cc1 returned PI4K2A block 1, rTrxR1 inhibitor 22µM*, PKM2 activator 20%, GALK inhibitor 3% and TrxR1 substrate 11%.
`O=S(=O)(NCC1CCC(NS(=O)(=O)c2c(F)cccc2F)CC1)c1ccc2c(c1)OCCO2` (stereo unspecified) gave PI4K2A block -3, rTrxR1 inhibitor 9%[57.1 µM] and TrxR1 substrate 7%[57.1 µM].
Screening CC(C)(C)OC(=O)NCCCCCc1nnc(SCC(=O)Nc2cccc(Cl)c2)o1 returned PI4K2A block -2, rTrxR1 inhibitor -2%, PKM2 activator 25µM*, GALK inhibitor 4% and TrxR1 substrate -9%.
Cc1ccc(S(=O)(=O)N2C=C(c3ccccc3)c3ccccc3-c3ccccc32)cc1 was read as PI4K2A block -4.
CCCCN(CCCC)C(=O)c1cc(Cl)ccc1[N+](=O)[O-] was read as PI4K2A block 0, rTrxR1 inhibitor -23%, PKM2 activator 0%, GALK inhibitor 3% and TrxR1 substrate -13%.
Screening COc1ccccc1/C=C/C=C1\Oc2c(ccc(O)c2CN(C)C)C1=O returned PI4K2A block 6, rTrxR1 inhibitor inconclusive, PKM2 activator -1%, GALK inhibitor -2% and TrxR1 substrate -25%.
Cc1ccc(CS(=O)(=O)c2ncc(Cl)c(C(=O)Nc3ccc(OC(F)F)cc3)n2)cc1 was read as PI4K2A block -5, rTrxR1 inhibitor 28µM*, GALK inhibitor 2% and TrxR1 substrate 0%.
COc1ccc(C(=O)Nc2noc3ccccc23)cc1 was read as PI4K2A block -73*, rTrxR1 inhibitor 25% and TrxR1 substrate 9%.
For O=C(NC(=S)Nc1cccc2cc(O)ccc12)c1ccco1 the results were PI4K2A block -1, rTrxR1 inhibitor 79µM*, PKM2 activator 6%, GALK inhibitor -7% and TrxR1 substrate -11%.
CCOc1ccc(CC(=O)C2C(=O)CCCC2=O)cc1OCC was read as PI4K2A block 8, rTrxR1 inhibitor 28µM*, PKM2 activator 6%, GALK inhibitor -1% and TrxR1 substrate 3%[57.1 µM].
Screening CCCCn1c(N)c(Sc2ccc(C)cc2)c(=O)[nH]c1=O returned PI4K2A block 7, rTrxR1 inhibitor 0%, PKM2 activator 16µM*, GALK inhibitor -3% and TrxR1 substrate -1%.
